Measured values from PubChem BioAssay (NCI).
Compounds without any hit were thinned out: in the full panel of roughly 83,000, 20% have a hit.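 Treatment: one concentration, 48 hours, 96-well format. Scoring: percent growth, with anything below 10 considered active.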 Unmarked numbers belong to inactive results. The source made the active and inactive calls.

Key:
Test in all cases: NCI-60 one-dose screen, 48 h (100 = growth as untreated, 0 = no growth, -100 = all killed)
Details in all cases: 10 µM unless noted
HCT-15 colon = test system: HCT-15 colon
HT29 colon = test system: HT29 colon
SNB-19 CNS = test system: SNB-19 CNS
U251 CNS = test system: U251 CNS
PC-3 prostate = test system: PC-3 prostate
SK-MEL-5 melanoma = test system: SK-MEL-5 melanoma
UACC-62 melanoma = test system: UACC-62 melanoma
LOX IMVI melanoma = test system: LOX IMVI melanoma
SK-MEL-2 melanoma = test system: SK-MEL-2 melanoma
EKVX NSCLC = test system: EKVX NSCLC
SN12C renal = test system: SN12C renal
UO-31 renal = test system: UO-31 renal
TK-10 renal = test system: TK-10 renal
ACHN renal = test system: ACHN renal
CAKI-1 renal = test system: CAKI-1 renal
A498 renal = test system: A498 renal
CCRF-CEM leukemia = test system: CCRF-CEM leukemia
MOLT-4 leukemia = test system: MOLT-4 leukemia
SK-MEL-28 melanoma = test system: SK-MEL-28 melanoma

Compound | growth (HCT-15 colon) | growth (HT29 colon) | growth (SNB-19 CNS) | growth (U251 CNS) | growth (PC-3 prostate) | growth (SK-MEL-5 melanoma) | growth (UACC-62 melanoma) | growth (LOX IMVI melanoma) | growth (SK-MEL-2 melanoma) | growth (EKVX NSCLC) | growth (SN12C renal) | growth (UO-31 renal) | growth (TK-10 renal) | growth (ACHN renal) | growth (CAKI-1 renal) | growth (A498 renal) | growth (CCRF-CEM leukemia) | growth (MOLT-4 leukemia) | growth (SK-MEL-28 melanoma)
O=C1/C(=C/c2ccc([N+](=O)[O-])cc2)CN(C(=O)CCN2CCC(=NO)CC2)C/C1=C\c1ccc([N+](=O)[O-])cc1 | -68.4% (active) | -49.7% (active) | -41.6% (active) | -56.8% (active) | -34.6% (active) | -50.5% (active) | -52.2% (active) | -83.3% (active) | 2.76% (active) | -31.9% (active) | -17.6% (active) | -94.9% (active) | 8.77% (active) | -59.2% (active) | -46.3% (active) | -3.11% (active) | -13.3% (active) | -7.02% (active) | 
Cc1cc(C2(c3cc(C)c(O)cc3C)OS(=O)(=O)c3ccccc32)c(C)cc1O | 105% | 92.9% | 94.2% | 78% | 87.2% | 104% | 90.9% | 105% | 111% | 105% | 96.7% | 69.4% | 88.5% | 105% | 95.7% | 93.9% | 93.7% | 96.3% | 
N=C(N)c1ccc(-c2ccc(-c3ccc(-c4cccs4)s3)s2)cc1 | 101% | 95% | 97.5% | 91.2% | 89% | 91.4% | 93.3% |  | 108% | 90.1% | 93.7% | 93% | 95.3% | 102% | 106% | 20.6% | -47.8% (active) | 98% | 102%
Brc1ccc(-c2[nH]ncc2-c2c[nH]c3ccccc23)cc1 | 94.9% | 109% | 97% | 93.9% | 77.4% | 100% | 91.7% | 89.7% | 109% |  | 88.5% | 57.4% | 129% | 96.5% | 86.7% | 65.1% | 54.7% | 70.3% | 
C=CCSc1n[nH]c(-c2cccs2)n1 | 103% | 102% | 103% | 99.3% | 108% | 104% | 101% | 99.8% | 3.39% (active) | 108% | 97.2% | 118% | 121% | 105% |  | 101% | 94.6% | 99.5% | 
COc1ccc(C2=Nn3c(nnc3-n3nc(C)cc3C)SC2)cc1 | 17.1% | -17% (active) | 46% | 15.5% | 9.91% (active) | 0.149% (active) | 39.5% | 26.9% | 16.8% |  | 33.2% | 45.8% | 49% | 35.6% | 53.1% | -8.89% (active) | 6.66% (active) | 5.34% (active) | 
FC(F)(F)c1ccccc1-c1cn2c(ccc3ccccc32)n1 | 55.4% | 42.2% | 83% | 88.5% | 79.4% | 80.7% | 55.4% | 74.5% | 51.8% | 88.5% | 88.3% | 61.1% | 125% | 82.3% | 58.7% | 81.6% | 78.6% | 107% | 
O=C1c2ccccc2-c2ccccc2C1(Cl)Cl | -60.2% (active) | -38.4% (active) | -83.5% (active) | -90.1% (active) | -29.5% (active) | -95.5% (active) | -83.4% (active) | -31.8% (active) | -71% (active) | -93.2% (active) | -76.1% (active) | -100% (active) | 90% | -67% (active) | -92.1% (active) | 101% | 11.2% | 0.097% (active) | 
N=C(N)c1ccc(-c2ccc(-c3ccc4ccccc4c3)s2)cc1 | 3.41% (active) | -42% (active) | 97.1% | 27% | 91.6% | 93.9% | 96.9% |  | 104% | 105% | 95.8% | 84.6% | 27% | 97.1% | 92.3% | 91.3% | 64.1% | 76.3% | 100%
COc1cc(NC(N)=NCCC(C)(C)Oc2ccc(C(F)(F)F)cc2)ncc1C#N | -70.7% (active) | -79.4% (active) | 27.8% | -98.2% (active) | 13.4% | -95.8% (active) | -51.8% (active) | -97.2% (active) | -38.5% (active) | 27.1% | -90.3% (active) | -23.5% (active) | -74.2% (active) | 2.74% (active) | 51.6% | 42.8% | -13.8% (active) | -20.8% (active) | 
Cc1[nH]c2ccc(F)cc2c1CCNC(=O)C1CCN(C(=O)c2ccccc2)C1 (stereo not given) | 93.4% [25 µM] | 101% [25 µM] | 93.2% [25 µM] | 92.8% [25 µM] | 79.9% [25 µM] | 82.2% [25 µM] | 93.3% [25 µM] |  | 113% [25 µM] | 80.5% [25 µM] | 95% [25 µM] | 77.1% [25 µM] | 86.9% [25 µM] | 96.3% [25 µM] | 77.1% [25 µM] | 43.8% [25 µM] |  | 91.6% [25 µM] | 95.1% [25 µM]
O=C(NS(=O)(=O)c1ccccc1)n1cc(-c2ccncc2)c(-c2ccc(Cl)c(O)c2)n1 | 103% | 100% | 111% | 110% | 93.4% | 100% | 59% | 79.9% | 64% | 104% | 97.4% | 112% | 101% | 86.8% | 99% | 106% | 89.8% | 82.7% | 
CN(C[C@H]1Cc2c(cccc2N2CCN(c3ncccn3)CC2)CN1)[C@H]1CCCc2cccnc21 | 31.6% | 21.2% | 41% | 24.1% | 34.2% | 26.9% | 53.7% | 36.4% | 68.8% | 37.7% | 39.9% | 16.9% | 38% | 35.5% | 33.5% | 58.1% | 22.4% | 27.9% | 
COc1ccc(N2CCN(Cc3cc(C(=O)/C=C/c4c[nH]c5ccccc45)ccc3O)CC2)cc1 | 98.7% | 106% | 100% | 95% | 88.3% | 99.6% | 101% | 97.2% |  |  | 97.1% | 55.9% | 117% | 97.4% |  | 106% | 95.8% | 95% | 110%
O=[N+]([O-])c1ccc(C(c2ccccc2)c2ccccc2)cc1 | 86.4% | 84.4% | 96.9% | 102% | 94.1% | 96.7% | 85.5% | 69.7% | 110% | 94.8% | 92% | 80.4% | 96.4% | 90.3% | 83.1% | 91.3% | 97.8% | 95.2% | 
C=C1CCC2C(C)(CO)C(O)CCC2(C)C1CC(NCc1ccccc1)C1=CCOC1=O (stereo not given) | 105% | 99.6% | 101% | 96.2% | 101% | 113% | 94.5% | 97.5% | 101% | 100% | 93.1% | 87.9% | 103% | 100% | 90.3% | 106% | 105% | 108% | 
COc1ccc(-c2ccc(-c3ccc(C(=N)N)s3)s2)cc1Cl | -76% (active) | -84% (active) | 35.2% | -86.2% (active) | -92% (active) | 67.5% | -92.1% (active) |  | 96.2% | 70.1% | -83.7% (active) | 81.4% | -45.1% (active) | 16.9% | 68.3% | 65.3% | -31.2% (active) | -57.3% (active) | 90.1%
